# Screening results: PubChem, The Scripps Research Institute Molecular Screening Center
# Sampled rows, rich in hits. Any-hit rate of the full collection: about 5.7%.
# DAX1 inh-1 = DAX1 (NR0B1) inhibitors, primary screen, cell-based, HEK293, Gal4-DAX1, luciferase luminescence. Nuclear receptor subfamily 0 group B member 1 (Homo sapiens), P51843. HEK293 Gal4-DAX1 luciferase reporter. inhibition, % at 6.75 µM. actives 0.99% (n = 340,000). AID 504766, 2011;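 active = inhibition above the mean over all tested compounds plus 3 SD, cut at about 4.2% in these data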;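 note: 0% = DAX1-transfected cells with DMSO and 100% = empty-vector control cells with DMSO; inhibition shows as a rise in luminescence from relieved DAX1 repression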
# hgDAF-12 ag = H. glycines DAF-12 receptor agonists, primary screen, cell-based, luminescence, HEK293, GAL4 fusion, UAS-luciferase | Nuclear hormone receptor DAF-12 (Heterodera glycines), GAL4 fusion | actives 1.8% (n = 370,000) | activation, % at 6.8 µM | HEK293 GAL4-hgDAF12 UAS-luciferase reporter, agonist luminescence; normalized to butyrate control;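 active = activation above a cutoff set at the mean of all screened compounds plus 3 SD, cut at about 10% in these data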;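 note: 0% = DMSO wells and 100% = sodium butyrate wells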
# DAX1 inh-2 = DAX1 (NR0B1) inhibitors on StAR promoter, primary screen, cell-based, luminescence, SF-1 (NR5A1), full-length DAX-1; inhibition, % at 6.8 µM; actives 1.1% (n = 370,000); HEK293T StAR-luciferase reporter, SF-1/DAX-1 repression relief;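 active = inhibition above the mean over all tested compounds plus 3 SD, cut at about 3.6% in these data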;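 note: 0% = DAX-1 cells with DMSO and 100% = cells lacking DAX-1 with DMSO; higher inhibition means more luminescence from relief of DAX-1 repression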
# hcDAF12 agonist = H. contortus DAF-12 nuclear receptor activators, primary screen, cell-based, luminescence, HEK293, lit1-tk-luc reporter; activation, % at 6.8 µM; AID 652067, 2013; actives 1.4% (n = 370,000); HEK293 hcDAF-12 lit1-tk-luc reporter; 0% DMSO, 100% Δ7-dafachronic acid;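 active = activation above the mean of all tested compounds plus 3 SD, cut at about 5.5% in these data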;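 note: 100% = response to 3 µM Δ7-dafachronic acid high control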
# ssDAF12 agonist = S. stercoralis DAF-12 nuclear receptor activators, primary screen, cell-based, luminescence, HEK293, GRIP1 co-expression, lit1-tk-luc; Nuclear hormone receptor DAF-12 (Strongyloides stercoralis); HEK293 ssDAF-12/GRIP1 lit1-tk-luc reporter; % of 3 µM dafachronic acid response; activation, % at 6.8 µM; actives 1% (n = 370,000); AID 652126, 2013;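 active = activation above the mean over all tested compounds plus 3 SD, cut at about 0.9% in these data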;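 note: 0% = DMSO-only wells and 100% = 3 µM delta7-dafachronic acid wells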
# AHR activator = AHR activators, primary screen, cell-based, luminescence, luciferase reporter, human; actives 2.5% (n = 320,000); Aryl hydrocarbon receptor (Homo sapiens), P35869; activation, % at 5 µM; AHR-responsive luciferase reporter cells; in the data active = activation above about 47%;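 note: 0% = vehicle wells and 100% = reference agonist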
# Target sequence (P35869 whole entry, looked up): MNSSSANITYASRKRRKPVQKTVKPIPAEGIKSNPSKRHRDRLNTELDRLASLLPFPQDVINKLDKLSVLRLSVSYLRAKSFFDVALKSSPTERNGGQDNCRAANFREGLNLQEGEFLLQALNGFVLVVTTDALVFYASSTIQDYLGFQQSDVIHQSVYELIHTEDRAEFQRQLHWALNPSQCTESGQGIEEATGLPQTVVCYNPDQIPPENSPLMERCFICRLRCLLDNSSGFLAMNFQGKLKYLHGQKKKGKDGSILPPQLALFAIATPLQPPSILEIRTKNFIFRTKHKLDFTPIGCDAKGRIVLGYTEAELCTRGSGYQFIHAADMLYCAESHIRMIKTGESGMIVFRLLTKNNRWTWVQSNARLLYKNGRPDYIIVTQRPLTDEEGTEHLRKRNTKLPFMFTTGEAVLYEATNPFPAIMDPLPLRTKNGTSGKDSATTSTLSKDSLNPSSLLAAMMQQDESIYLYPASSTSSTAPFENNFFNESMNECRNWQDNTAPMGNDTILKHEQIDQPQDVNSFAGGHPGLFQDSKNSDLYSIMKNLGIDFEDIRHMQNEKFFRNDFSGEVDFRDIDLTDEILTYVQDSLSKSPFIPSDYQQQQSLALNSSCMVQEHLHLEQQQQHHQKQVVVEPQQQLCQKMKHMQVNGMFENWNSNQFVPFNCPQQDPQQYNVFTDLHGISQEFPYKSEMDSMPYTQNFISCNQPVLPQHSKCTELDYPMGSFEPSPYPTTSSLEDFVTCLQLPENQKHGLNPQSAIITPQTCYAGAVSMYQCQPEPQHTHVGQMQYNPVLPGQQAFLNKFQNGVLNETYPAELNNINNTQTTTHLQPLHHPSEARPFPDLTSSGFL
# DAX1 inh confirm = DAX1 (NR0B1) inhibitors relieving SF-1 repression, confirmation, cell-based, luminescence, HEK293T, full-length DAX-1, SF-1 activated StAR promoter | inhibition, % at 6.8 µM | shares compounds with DAX1 inh-2 | AID 652134, 2013 | HEK293T StAR-promoter luciferase reporter, SF-1/DAX-1 repression | actives 87% (n = 2,400);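 active = inhibition above the average of every tested compound plus 3 SD, cut at about 3.8% in these data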;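 note: 0% = DAX-1 cells with DMSO and 100% = no DAX-1 control cells with DMSO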
# SF1 mutant ctr = StAR reporter signal changes without DAX1, counter-screen for DAX1 inhibitor project, cell-based, luminescence, AF-2 mutant SF-1, transactivation | AID 652136, 2013 | shares compounds with DAX1 inh-2 | HEK293 StAR-luciferase, SF-1 AF2 mutant | actives 78% (n = 2,400) | inhibition, % at 6.8 µM;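 active = inhibition above the mean of all tested compounds plus 3 SD, cut at about 3% in these data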;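 note: 0% = DAX-1 transfected cells with DMSO and 100% = cells without DAX-1 with DMSO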
# * marks the source's active call; other numbers are inactive results; x = not tested or not shown.
SMILES,DAX1 inh-1,hgDAF-12 ag,DAX1 inh-2,hcDAF12 agonist,ssDAF12 agonist,AHR activator,DAX1 inh confirm,SF1 mutant ctr
CCc1nc2ccc(C(=O)NCc3ccc(OC)cc3)cn2c1N(C)CCC(C)C,x,0,0,-2,-1,x,x,x
COc1ccc(-c2cc3c(o2)CCCC3OCCN2CCOCC2)cc1 (stereo not drawn),x,3,4.7*,3,-1,x,5.7*,3.0*
CCOC(=O)C/C(C)=N/NC(=O)c1cccs1,2,x,x,x,x,7,x,x
CCN=c1scc(-c2ccco2)n1/N=C/c1ccc(OC)c(O)c1,2,10,5.0*,3,0,2,15*,7.3*
Cc1ccccc1S(=O)(=O)/N=C(/Nc1nc2ccccc2s1)c1ccccc1,0,11*,5.5*,2,0,33,3.8*,4.1*
Cc1ccc2nc(-c3ccccn3)c(N)n2c1,x,11*,5.4*,5,1,x,15*,6.8*
COc1ccccc1NC(=O)C(C)N(C)Cc1ccc(Cl)s1 (stereo not drawn),-2,1,0,0,-1,18,x,x
COc1cc2c(cc1OC)C(C)N(C(=O)c1ccc(Br)o1)CC2 (stereo not drawn),-1,-4,0,-2,-2,5,x,x
Cc1ccc(-c2cc(=O)c3cc(Cl)ccc3[nH]2)cc1,x,x,x,x,x,18,x,x
COc1ccc2cc(CCNC(=O)c3ccco3)c(=O)[nH]c2c1,1,11*,6.0*,5,0,2,9.4*,5.8*
COc1ccc(/C=N/Nc2nccnc2Cl)cc1,-1,12*,5.9*,5,0,19,14*,8.7*
CCOC(=O)NC1(NC(C)C)Oc2ccccc2O1,1,-1,1,2,-1,2,x,x
COc1ccc(-c2noc(COc3ccc(C)c(C)c3)n2)cc1OC,0,-2,-1,0,-2,18,x,x
Cc1cc(O)c2c(c1)C(=O)c1cc(O)cc(O)c1C2=O,0,-1,1,-2,-1,0,x,x
CN(C(=O)CSc1nc2ccccc2o1)C1CCCCC1,2,13*,9.0*,0,0,x,7.2*,5.9*
CS(=O)(=O)c1ccc2nc(NC(=O)Oc3ccccc3)sc2c1,2,3,-1,-2,-1,2,x,x
Cc1ccc(Nc2n[nH]c(=S)s2)cc1F,2,6,5.4*,1,0,x,4.3*,2.9*
O=C1C=C(c2ccccc2)C[C@@H](c2ccc3c(c2)OCO3)C1,0,0,0,0,-2,36,x,x
C(=NNc1ccc2ccccc2n1)c1ccccn1,x,11*,4.8*,5.9*,0,x,-9,-11
COc1ccccc1CNC(=O)CNC(=O)N1CC(=O)Nc2ccccc21,1,4,1,-2,-1,5,x,x
COc1cc(OC)cc(-c2noc(-c3csc([C@H]4C[C@H](O)[C@@H](CO)O4)n3)n2)c1,x,6,3,2,0,x,x,x
O=C([C@@H]1C[C@H]1c1ccccc1)N1CCC(Oc2cccnc2)CC1,x,0,0,0,-1,x,x,x
Cc1ccsc1C(=O)OCC(=O)N(C)C1CCCCC1,1,12*,10*,5.9*,0,1,11*,6.3*
COc1ccccc1Oc1ncnc2c1cnn2-c1ccccc1,0,12*,4.7*,2,-1,-4,3,3.6*
Cc1nc2ccccn2c1C(=O)OCC#N,-1,-2,-1,-1,-2,-3,x,x
SMILES,DAX1 inh-1,hgDAF-12 ag,DAX1 inh-2,hcDAF12 agonist,ssDAF12 agonist,AHR activator,DAX1 inh confirm,SF1 mutant ctr
COCCN(CC(=O)Nc1cccc(C)c1C)C(=O)c1oc2c(Cl)cccc2c1C,0,0,2,3,0,35,x,x
O=C1CC(c2ccco2)Cc2nc(Nc3nc(-c4ccccc4)c4ccccc4n3)ncc21 (stereo not drawn),0,0,0,0,-2,6,x,x
O=C(Nc1ccc(C(=O)N2CCCCC2)cc1)C1=CSCCO1,3,5,6.2*,1,1,1,4.7*,2
CNc1cc(-c2ccc(CC#N)cc2)ncn1,x,8,4.5*,3,-1,x,6.8*,5.5*
COc1cc(OC)cc(-c2c(-c3cccs3)c3cc(Br)ccc3n2C)c1,0,-3,0,1,-1,32,x,x
CN1CCN(C(=O)c2ccc3c(Cl)c4c(nc3c2)CCCC4)CC1,0,1,5.8*,0,-1,14,4.8*,2
CCOc1ccc2nc(NC(=O)NC3CCCCC3)sc2c1,0,-1,0,0,-1,15,x,x
CCCN1CCN(C(=O)c2ccc(S(=O)(=O)N(C)c3ccccc3OC)cc2)CC1,1,-1,1,-2,-1,x,x,x
Cc1cc(F)ccc1S(=O)(=O)Nc1ccc(C(=O)N2CCCCC2)cc1,-1,-1,-1,-2,-1,-1,x,x
Cc1nnc(NC(=O)c2nc(S(=O)(=O)Cc3ccccc3)ncc2Cl)s1,2,2,5.6*,-2,-1,1,3,-2
COc1ccccc1C(=O)NCCC(=O)NC1CCC(C)CC1 (stereo not drawn),1,8,8.7*,4,1,12,10*,4.6*
